According to ChEMBL document CHEMBL3988442, “University of Dundee, Small-Polar-MMV Screening Library” (2021):
Hit rate of the full screen: of about 48,000 compounds, about 13,000 (27%) showed an effect of 50% or more. Some of the results follow.

The compounds below were run on Wolbachia pipientis (assay: Anti-Wolbachia Cell-Based Screen). Details: 5 µM.
Format: functional
Parameters: scale not given: in the data most compounds retested in dose-response had high values
`O=C(O)C(F)(F)F.O=C1CC[C@@H]2[C@@H](CCN2C(=O)c2ccsc2)N1Cc1ccncc1` was tested, and the “Percent Effect” value was -34.69%. For `CCN(CC)Cc1ccc(C(=O)NC2CCc3cc(F)ccc32)o1` (stereo not given), the “Percent Effect” value was 6.12%. With `CN(C)S(=O)(=O)N1C[C@H]2CCC[C@@]2(COCC2CC2)C1` the “Percent Effect” value was -7.001%. With `CC(=O)NC1CCCN(C(=O)NCc2cccnc2N(C)C)C1` (stereo not given) the “Percent Effect” value was 9.234%. For `CCOCC(=O)N(C)c1ccc(F)c(Cl)c1`, the “Percent Effect” value was 11.18%. `NC(=O)c1ccc(CN2CCCC(N3CCCC3)C2)cc1` (stereo not given) was tested, and the “Percent Effect” value was -7.606%. `COc1cc(N2CC[C@@H]3O[C@@H](c4ccncn4)C[C@H]3C2)ncn1` was tested, and the “Percent Effect” value was -28.63%. In the case of `CC(=O)N1CCC(C(=O)NCCN2CCC(C)CC2)CC1`, the “Percent Effect” value is reported as -2.341%. In the case of `CCC(=O)N1CCC2(COCc3cnc(NCc4ccco4)nc32)C1` (stereo not given), the “Percent Effect” value is reported as 102.3%. `Cc1nc(-n2cnnc2)ccc1-c1cccc2c1CCNC2` was tested, and the “Percent Effect” value was -4.509%. With `CN(CC(F)(F)F)C(=O)CNC(=O)Cc1cccc(O)c1` the “Percent Effect” value was -3.923%. `COc1ccc(C(C)NCc2c[nH]nc2C)cc1Br.Cl` (stereo not given) was tested, and the “Percent Effect” value was 2.435%. With `CSCCC(C)(O)CNC(=O)Nc1ccccc1C` (stereo not given) the “Percent Effect” value was 6.778%. In the case of `Cn1cnnc1C1CCCN(C(=O)NCc2ccccc2)C1` (stereo not given), the “Percent Effect” value is reported as -1.027%. With `Cc1ccc(-c2nc(CNC3CCc4ncnn4C3)co2)cc1` (stereo not given) the “Percent Effect” value was 77.78%. In the case of `CN(C)CC(C)(O)CNC(=O)Nc1sc2ccccc2c1Cl` (stereo not given), the “Percent Effect” value is reported as 1.378%. For `FC(F)(F)c1ccc(-c2cc(NC3CCNCC3)nc3[nH]ccc23)nc1`, the “Percent Effect” value was -3.524%. For `COc1ccc(CC(=O)Nc2c(C)nc(N3CCCC3)nc2C)cc1`, the “Percent Effect” value was 3.23%. For `COc1ccc(S(=O)(=O)Nc2cnc(N(C)C)nc2)cc1`, the “Percent Effect” value was 87.85%. In the case of `Cc1ccc(N2CCC3(CCN(Cc4csc(C)n4)C3=O)C2)nn1` (stereo not given), the “Percent Effect” value is reported as 95.91%. `CCc1nc(CN2CCN(C(=O)CCc3ccccc3)CC2)cs1` was tested, and the “Percent Effect” value was 19.11%. In the case of `CC(C)CCN1CCc2c(C(=O)N(C)Cc3ccccn3)nn(C)c2C1.O=C(O)C(F)(F)F.O=C(O)C(F)(F)F.O=C(O)C(F)(F)F`, the “Percent Effect” value is reported as 7.035%. `CC(C)Oc1cccc(CNC(=O)NC2(CO)CCCC2)c1` was tested, and the “Percent Effect” value was 12.23%. With `O=C(O)[C@@H]1CN(Cc2c[nH]c(CC3CCCC3)n2)C[C@H]1c1ccccn1` the “Percent Effect” value was -9.177%. In the case of `COc1c(C)cnc(CN(C)C(=O)c2cccnc2N(C)C)c1C`, the “Percent Effect” value is reported as -5.056%. `Cc1nn(Cc2ccc(C(=O)NCCCN3CCOCC3)o2)c(C)c1Cl` was tested, and the “Percent Effect” value was 123.2%. For `CCC[C@H]1CN(S(=O)(=O)c2ccc(Cl)cc2)C[C@@H]1NC(C)=O`, the “Percent Effect” value was 12.77%. In the case of `CC(O)CN1CCN(C(=O)CN(C)c2cnccn2)CC1` (stereo not given), the “Percent Effect” value is reported as -17.8%. In the case of `Cc1nn(C)c2nc(N3CCNC(=O)C3C(C)C)sc12` (stereo not given), the “Percent Effect” value is reported as -3.724%. In the case of `COCC(C)N(C)C(=O)CCc1c(C)nc2c(C#N)cnn2c1C` (stereo not given), the “Percent Effect” value is reported as -1.234%. In the case of `O=C(Cn1nc2c(cc1=O)CCCC2)NC(Cc1ccccc1)C(=O)O` (stereo not given), the “Percent Effect” value is reported as 101%. With `CCc1cnc(NCC(CC)N2CCOCC2)nc1` (stereo not given) the “Percent Effect” value was 14.29%. For `CCC(=O)N1CCN(Cc2cc(-c3ccncc3)nn2C)CC1`, the “Percent Effect” value was -2.828%. For `NS(=O)(=O)N1CCC(CSc2ccccc2)C1` (stereo not given), the “Percent Effect” value was -8.118%. `COc1ccccc1N1CCC(CNS(=O)(=O)c2c(C)nn(C)c2C)C1` (stereo not given) was tested, and the “Percent Effect” value was -2.863%. In the case of `Cn1ccc(C(=O)N2CCC(Cc3cnc4[nH]ccc4c3)C2)n1` (stereo not given), the “Percent Effect” value is reported as 135.4%. In the case of `CCN(CC)C1COc2ccc(Br)cc2C1=O` (stereo not given), the “Percent Effect” value is reported as 104.3%. `CC(C)CCN(C)C(=O)c1nc(S(C)(=O)=O)n2ccccc12` was tested, and the “Percent Effect” value was 1.111%. `Cc1cc(C)nc(N2CCC(OCCN3CCCCC3)C2)n1` (stereo not given) was tested, and the “Percent Effect” value was 5.961%. With `O=C(CCOc1cccc(Cl)c1)N1CCN(c2cnccn2)CC1` the “Percent Effect” value was 103.8%. With `Cc1cccc(CN2C(=O)CC[C@@H]3[C@H]2CCN3Cc2ccc(F)cc2)n1.O=C(O)C(F)(F)F.O=C(O)C(F)(F)F` the “Percent Effect” value was -9.661%. With `CC(c1nc(C2CC2)no1)N1CCN(CC(=O)N2CCOCC2)CC1` (stereo not given) the “Percent Effect” value was 99.5%. In the case of `O=C(NCC(O)c1cccs1)c1ccco1` (stereo not given), the “Percent Effect” value is reported as -9.342%. `O=C(c1ccco1)N1CCCC2(C1)CN(c1nncs1)CCO2` (stereo not given) was tested, and the “Percent Effect” value was 86.33%. With `Cn1ccc(CS(=O)(=O)Cc2ccccc2)cc1=O` the “Percent Effect” value was -1.625%. With `CCNc1ccnc(NC2CCN(S(C)(=O)=O)CC2)n1` the “Percent Effect” value was 1.929%. `CN(C)S(=O)(=O)N(C)C(c1cccnc1)c1ccc(F)c(F)c1` (stereo not given) was tested, and the “Percent Effect” value was 6.924%. In the case of `CS(=O)(=O)NCC1CCCCN1C(=O)c1csc(-c2ccsc2)n1` (stereo not given), the “Percent Effect” value is reported as 11.05%. For `Cc1cc(N2CCC(Cc3cccnc3)C2)ncn1` (stereo not given), the “Percent Effect” value was 84.65%. With `NC(=O)c1cn[nH]c1C1CCCN1C(=O)c1ccccn1` (stereo not given) the “Percent Effect” value was 92.76%. With `Cc1cnc(CN2CCCCC2c2nc(-c3ccccc3)no2)cn1` (stereo not given) the “Percent Effect” value was 19.76%. For `CCOCCN1Cc2cnn(C)c2C(COCC)C1.O=C(O)C(F)(F)F.O=C(O)C(F)(F)F` (stereo not given), the “Percent Effect” value was -55.01%. `Cc1ccc(CN2CC(C(=O)Nc3ccccc3)C3(CCOCC3)C2)s1.O=C(O)C(F)(F)F` (stereo not given) was tested, and the “Percent Effect” value was -15.56%. `COCCCS(=O)(=O)N1CCN(C(=O)CO)CC1` was tested, and the “Percent Effect” value was -3.721%. In the case of `COCCN1CCC(CNc2nc3ccccc3o2)CC1`, the “Percent Effect” value is reported as 8.013%. With `Cn1nccc1-c1nnn2c1COCC(CNC1CCOCC1)C2.O=C(O)C(F)(F)F.O=C(O)C(F)(F)F` (stereo not given) the “Percent Effect” value was 88.78%. In the case of `CCN1C(=O)CC(N(C)Cc2nc3ccccc3c(=O)[nH]2)C1=O` (stereo not given), the “Percent Effect” value is reported as -2.279%. For `CCc1cc(C(=O)NCC2CCN(Cc3cccc(C#N)c3)C2)on1` (stereo not given), the “Percent Effect” value was 4.535%. For `CN1CCCC2(CC1)CCN(C(=O)CCc1ccccc1O)CC2`, the “Percent Effect” value was -5.541%. `CCCNC(=O)c1cccc2ncccc12` was tested, and the “Percent Effect” value was 14.09%. `Cc1nc(CN2C(=O)C[C@@H]3[C@@H]2CCN3CC2CCOCC2)cs1.O=C(O)C(F)(F)F` was tested, and the “Percent Effect” value was 145.4%. In the case of `CCc1nc(NC(=O)NCCc2cscn2)nn1C`, the “Percent Effect” value is reported as -7.78%. In the case of `CN(Cc1nncn1C)c1nccc(N2CCC(O)CC2)n1`, the “Percent Effect” value is reported as 2.442%. For `CC(NC(=O)NCc1ccccc1Cl)c1ccccn1` (stereo not given), the “Percent Effect” value was 111.7%. With `Cc1cc(C2CCCN(C(=O)COc3ccc(F)cc3F)C2)n[nH]1` (stereo not given) the “Percent Effect” value was -1.844%. For `c1nc2c(c(C3CC3)n1)CCN(Cc1ccoc1)CC2`, the “Percent Effect” value was -6.028%. In the case of `CC(=O)N1CCC(c2cccc(-c3cccc(C(=O)O)c3)n2)CC1`, the “Percent Effect” value is reported as 150.5%. For `Cc1cccc(N2CCN(CCNC(=O)c3ccnn3C)CC2)c1`, the “Percent Effect” value was 20.06%. `Cc1cnn(CC2CN(Cc3csc(C(C)C)n3)CCO2)c1` (stereo not given) was tested, and the “Percent Effect” value was 144.1%. With `COCCN1CCc2ncnc(N(C)C)c2CC1` the “Percent Effect” value was 110.9%.
